HP1b chromo inh – inhibitors of HP1-beta chromodomain binding to methylated histone tails. Potency, µM (doses to about 114 µM), without a hit: top-dose activity change, negative = inhibition, hits mostly inhibitors. 390,000 tested, 0.56% active. AlphaScreen HP1-beta / biotin-H3K9me3 peptide binding. AID 540317. P83916; note: potency is the fitted concentration of half-maximal effect; nearly all actives have a fitted effect of over 70% in size
Target sequence (P83916 whole entry, looked up): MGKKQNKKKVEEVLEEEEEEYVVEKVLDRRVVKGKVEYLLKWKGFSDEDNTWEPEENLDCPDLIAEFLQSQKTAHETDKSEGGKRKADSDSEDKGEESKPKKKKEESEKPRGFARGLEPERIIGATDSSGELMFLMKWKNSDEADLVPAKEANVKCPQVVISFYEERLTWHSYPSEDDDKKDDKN
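AlphaScreen: HP1-beta (50 nM) preformed 30 min with biotin-H3(1-18)K9me3 peptide (50 nM) in PBS pH 7.4, 0.01% Tween-20. Compound added for 30 min at RT, then streptavidin donor/nickel chelate acceptor beads (10 ug/mL) for 30 min.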
PI5P4Ka inh – inhibitors of human PI5P4K alpha. AID 652105. PI5P4Kalpha enzyme, ADP-Glo luminescence, 60 min; active compounds read low. max response, %. 330,000 tested, 1.2% active; active = max response of -50% or lower; inconclusive = between -30% and -50%; inactive = -30% or higher; note: value at the top dose of about 77 µM; % is set by controls: 0 for no effect and ±100 for the full control effect
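qHTS, 1536-well: enzyme/substrate mix, compound by pin tool, 5 microM ATP final; RT 60 min; ADP-Glo reagents 1 (45 min) then 2 (30 min); luminescence.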
JMJD2A Tudor inh – JMJD2A Tudor domain (human) inhibition; AlphaScreen JMJD2A-Tudor / H3K4me3 peptide binding; Potency, µM (doses to about 114 µM), without a hit: at the top dose activity change, negative = inhibition, most hits filed as inhibitors; 390,000 tested, 4.4% active; note: potency is the fitted concentration of half-maximal effect; % is set by controls: 0 for no effect and ±100 for the full control effect; nearly all actives have a fitted effect of over 50% in size
BAZ2B inh – inhibitors of human BAZ2B bromodomain; Potency, µM (doses to about 114 µM), for the others: at the highest dose activity change, negative = inhibition, most hits filed as inhibitors; 360,000 tested, 4.4% active; AlphaScreen BAZ2B-H3K14Ac peptide displacement; AID 504333; note: potency is the fitted concentration of half-maximal effect; % is set by controls: 0 for no effect and ±100 for the full control effect; nearly all actives have a fitted effect of over 60% in size
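BAZ2B 50 nM plus b-H3(5-23)K14Ac 50 nM, PBS pH 7.4/0.01% Tween-20, 30 min RT; compound added (max 110 uM), 30 min RT; streptavidin donor/Ni-chelate acceptor beads 10 ug/mL final, 20 min dark; AlphaScreen read.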
L3MBTL1 inh – blocks human L3MBTL1. Potency, µM (highest dose often 57.1 µM), for inactives: top-dose activity, negative = inhibition, usual class: inhibitors. Q9Y468. 230,000 tested, 0.66% active. AlphaScreen L3MBTL1–H3K9me1 peptide binding; note: potency is the fitted concentration of half-maximal effect; % is set by controls: 0 for no effect and ±100 for the full control effect; nearly all actives have a fitted effect of over 60% in size
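Read-out is AlphaScreen signal from streptavidin donor and nickel chelate acceptor beads (10 ug/mL final each) bridging L3MBTL1 (50 nM) and biotinylated K9-monomethylated H3(1-15) peptide (75 nM), after 30 min compound exposure at room temperature.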
KDM4E inh – blocks human JMJD2E demethylase activity. 230,000 tested, 1.6% active. JMJD2E catalytic domain, FDH-coupled NADH fluorescence (FDH is formaldehyde dehydrogenase). AID 2147. Potency, µM (highest dose often 57.1 µM), for the others: top-dose activity change, negative = inhibition, hits mostly inhibitors. B2RXH2; active = well fitted inhibition curve with a large enough effect, not every such curve was filed as active; inconclusive = small, poorly fitted or top-dose-only effect, or another doubt; inactive = no such curve, though single readings can be large or run the other way;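 note: potency is the fitted concentration of half-maximal effect; 0% = wells with enzyme and -100% = buffer wells without enzyme; nearly all actives have a fitted effect of over 50% in size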
Target sequence (B2RXH2 1-337 limits assumed): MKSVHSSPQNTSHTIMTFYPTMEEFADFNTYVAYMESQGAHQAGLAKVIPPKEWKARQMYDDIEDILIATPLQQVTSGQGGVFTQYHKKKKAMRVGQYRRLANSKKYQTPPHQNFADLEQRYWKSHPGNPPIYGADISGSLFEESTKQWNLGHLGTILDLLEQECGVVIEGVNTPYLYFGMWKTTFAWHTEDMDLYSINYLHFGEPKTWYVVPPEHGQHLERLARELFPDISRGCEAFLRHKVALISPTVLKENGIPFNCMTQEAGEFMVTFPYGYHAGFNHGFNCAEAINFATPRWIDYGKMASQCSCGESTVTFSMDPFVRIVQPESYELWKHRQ
The depositor's hits bear a star; ? = inconclusive; nt = no result shown; [ ] = dose if it differs, or a comment. Compounds with a hit are over-represented: about 5.7% of the library has one in this group of screens. Unless noted, calls come from the whole dose curve; as a rule, active = well fitted inhibition curve with a large enough effect; inconclusive = small, poorly fitted or top-dose-only effect; inactive = no such curve, though single readings can be large or run the other way.

SMILES | HP1b chromo inh | PI5P4Ka inh | JMJD2A Tudor inh | BAZ2B inh | L3MBTL1 inh | KDM4E inh
CC1=NN(c2ccccc2)C(=O)C1C=Nc1ccccc1O (stereo unspecified) | 18.4% | 1.7 | -28.2% | -23.1% | -23.1% | 31.6µM*
Cc1cccnc1NC(=O)Cn1nc([N+](=O)[O-])cc1C | 49.9% | -5.5 | 7.7% | -5.7% | 0.4% | 7.5%
CC1CCCN(CCOc2ccc3ccccc3c2Br)C1 (stereo unspecified) | ? | 34.5 | ? | 22.4µM* | -7.1%[11.4 µM] | ?
Cc1c(C(=O)Nc2ccncc2)sc2nc(-c3ccccc3)cn12 | 30.4% | 5.0 | ? | ? | 1.6% | ?
COc1ccc(C(CNCC(O)COc2c(C)ccc(C)c2C)N(C)C)cc1 (stereo unspecified) | 3.2% | 6.6 | 22.4µM* | 56.2µM* | nt | nt
CNCc1ccccc1Sc1cc(O)ccc1O | 10µM* | ? | 17.8µM* | 35.5µM* | -13.3% | ?
Oc1ccc(/C=N/Nc2ccnc3cc(Cl)ccc23)c(O)c1O | -36.6%[57 µM] | -74.4* | ? | 44.7µM* | nt | nt
Cc1c(C(=O)O)cccc1-n1c(C)cc(/C=N/Nc2ccc([N+](=O)[O-])cn2)c1C | -29.3% | ? | -2.2%[11.4 µM] | 44.7µM* | -9.7% | -3.1%
Cc1ccc(C(=O)NCCS(=O)(=O)N2CCN(c3ccccc3F)CC2)cc1[N+](=O)[O-] | 15.7% | 4.2 | -18.1% | -11.4% | nt | nt
COc1ccc2c(c1)[nH]c1c(=O)n(/N=C/c3ccc(OC)c(COc4ccccn4)c3)cnc12 | 7.0% | -13.2 | 79.4µM* | 4.1% | 10.2% | 2.9%
Cc1ccccc1CC1(CO)CCCN(C(=O)c2ccc(F)cc2)C1 (stereo unspecified) | 28.0% | -2.4 | -5.6% | -1.1% | -3.8% | 2.2%
Cn1c(=O)n(C)c2cc(NS(=O)(=O)c3ccc(Cl)cc3)c(NCc3ccccc3)cc21 | 65.4% | nt | ? | -23.9% | nt | nt
CCOC(=O)C1CCCN(S(=O)(=O)c2csc(C(N)=O)c2)C1 (stereo unspecified) | 38.1% | nt | -5.1% | -15.9% | nt | nt
CCc1cccc(NC(=O)Cn2c(=O)c(C(F)(F)F)nc3ccccc32)c1 | 15.9% | nt | -2.6% | 4.1% | nt | nt
O=C(CCl)N1c2ccccc2Oc2ccc3ccccc3c21 | 70.8µM* | 0.5 | 56.2µM* | nt | nt | nt
CCn1c(O)c(/C=C/C=C/C=Nc2ccccc2)sc1=S | ? | -63.0* | ? | ? | -13.1% | 3.7%
CC(=O)c1ccc(NC(=O)c2cc(-c3ccc(C)s3)nc3ccccc23)cc1 | 39.6% | nt | 11.0% | 5.2% | nt | nt
Cc1ccc(NCc2nnc(SCC(=O)NCc3ccco3)n2CC2CCCO2)cc1Cl (stereo unspecified) | -22.1% | -11.6 | 79.4µM* | -38.7% | -4.5% | 5.3%
Cc1ccc(S(=O)(=O)Cn2nnnc2C(C(C)C)N2CCc3ccccc3C2)cc1 (stereo unspecified) | 3.0% | nt | 28.2µM* | ? | -9.8% | ?
Cc1ccc(/C=N/n2c(-c3cccnc3)n[nH]c2=S)s1 | -8.9% | -15.3 | 4.47µM* | -6.7% | 8.8% | 0.9%
Cc1cccc(N2CCN(c3ccc(NC(=O)c4ccccc4)cc3C(=O)O)CC2C)c1 (stereo unspecified) | -1.3% | nt | 89.1µM* | 79.4µM* | nt | nt
O=C(O)c1cccc(S(=O)(=O)Nc2ccc([N+](=O)[O-])cc2O)c1 | 10.7% | -2.8 | ? | -27.8% | 0.3% | ?
CCOC(=O)Cn1ccc(NC(=O)c2ccc(F)cc2)n1 | 37.7% | 0.4 | -2.0% | 1.5% | nt | nt
COc1cccc(-c2nc(N3CCCCC3)c3ccccc3n2)c1O | ? | 3.0 | 35.5µM* | nt | nt | nt
Cc1nnc(SCC(=O)Nc2ccc(Br)cc2)[nH]c1=O | 12.7% | nt | -18.4% | -37.6% | nt | nt
SMILES | HP1b chromo inh | PI5P4Ka inh | JMJD2A Tudor inh | BAZ2B inh | L3MBTL1 inh | KDM4E inh
O=C1c2cccnc2C(=O)N1Cc1ccc(S(=O)(=O)NCc2ccco2)s1 | 32.8% | -4.6 | -34.6% | 79.4µM* | nt | nt
COc1ccc(OC)c(C(=O)NC(CC(N)=O)c2ccc(NCCOc3ccccc3)c([N+](=O)[O-])c2)c1 (stereo unspecified) | -1.2% | -8.9 | ? | ? | -14.4% | nt
S=c1[nH]nc(CN2CCCCC2)n1Cc1ccccc1 | 20.7% | -19.0 | 12.6µM* | -22.8% | nt | -2.7%
CNC(CC(=O)O)C(=O)O (stereo unspecified) | nt | nt | nt | nt | nt | -0.6%
COc1ccc(-c2ccc(OC)c([C@H]3[C@H]4C=CC[C@@H](C)[C@@H]4C(=O)N3Cc3ccccc3)c2)cc1OC | -17.9% | -15.7 | 39.8µM* | -33.1% | nt | ?
CCNC(=O)Nc1ccc(-n2nc(C)c(C(=O)OCC)c2C)nc1 | 0.2% | -25.1 | 20µM* | -21.0% | 8.7% | ?
O=S(=O)(c1ccc(Br)cc1)c1nnn2c1nc(Nc1cccc(C(F)(F)F)c1)c1sccc12 | 21.2% | nt | -5.5% | -11.2% | nt | nt
COCCn1c(SCC(=O)NC2CCCC(C)C2C)nc2ccccc2c1=O (stereo unspecified) | 33.5% | -7.5 | 4.1% | 7.4% | -5.7% | nt

Screens from PubChem BioAssay.
